Inconclusive results are not listed. The source made the active and inactive calls. Calls follow the shape of the dose curve; as a rule, active = well fitted curve in the direction sought with a large enough effect; inconclusive = small, poorly fitted or top-dose-only effect, or another doubt; inactive = no such curve, though single readings can be large; an effect the other way counts as inactive or inconclusive.
Assays:
[1] = P-glycoprotein substrates identified in KB-8-5-11 adenocarcinoma cell line, qHTS therapeutic library screen (AID 1346987); conditions: outcome: dose series up to 44.5 µM; also: series mostly up to about 44 µM; nearly all actives have a fitted effect of over 65% in size
In short: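 Luminescence from CellTiter-Glo, read 5 min after addition, quantified survival of KB-8-5-11 (P-gp-overexpressing) cells exposed to compounds for 72 h. AC50 was derived from concentration-response curves.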

[2] = NS1 protein of Zika virus - qHTS assay to identify small molecule inhibitors in human HEK 293 cells (AID 1347053); also: series mostly up to about 46 µM; nearly all actives have a fitted effect of over 55% in size
In short: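 Read-out is a two-antibody TR-FRET for ZIKV NS1, normalized between uninfected cells and infected cells. Compound added 1 h before MR766 infection at MOI 0.5; human HEK 293 cells incubated 24 h, 37 C.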

[3] = qHTS of pediatric cancer cell lines to identify multiple opportunities for drug repurposing: Primary screen for TC32 cells (AID 1347089); also: nearly all actives have a fitted effect of over 60% in size
In short: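 Luminescent CellTiter-Glo read-out of metabolically active TC32 cells after 48 h compound exposure. Primary: MIPE 11-point, 0.78 nM–46 µM; NPC 8-point, 0.59 nM–46 µM. Confirmatory: 11-point dilutions.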

[4] = qHTS of pediatric cancer cell lines to identify multiple opportunities for drug repurposing: Primary screen for DAOY cells (AID 1347090); also: series mostly up to about 46 µM; nearly all actives have a fitted effect of over 55% in size
In short: (§1)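 Eight- or eleven-point concentration series, 48 h treatment at 37 degrees C in growth media; readout CellTiter-Glo luminescence. Potency and efficacy were taken from the concentration-response curves.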

[5] = qHTS of pediatric cancer cell lines to identify multiple opportunities for drug repurposing: Primary screen for SJ-GBM2 cells (AID 1347091)
In short: as §1

[6] = qHTS of pediatric cancer cell lines to identify multiple opportunities for drug repurposing: Primary screen for A673 cells (AID 1347092); also: nearly all actives have a fitted effect of over 45% in size
In short: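 A673 cells (500-1,000 cells/well in growth media) were pre-incubated 5 h at 37 degrees C, then exposed to compounds for 48 h. Viability was read as CellTiter-Glo luminescence; concentration-response curves came directly from the primary screen.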

[7] = qHTS of pediatric cancer cell lines to identify multiple opportunities for drug repurposing: Primary screen for SK-N-MC cells (AID 1347093); also: series mostly up to about 46 µM
In short: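 Metabolically active cells were quantified by ATP-dependent luminescence (CellTiter-Glo, 15 min at room temperature) following 48 h treatment. Cells had been plated at 500-1,000 per well and settled for 5 h beforehand.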

[8] = qHTS of pediatric cancer cell lines to identify multiple opportunities for drug repurposing: Primary screen for BT-37 cells (AID 1347094); also: series mostly up to about 57 µM
In short: (§2)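 Viability was measured as metabolically active cells after 48 hours of treatment, read by CellTiter-Glo luminescence. Compounds were tested at multiple final concentrations, giving concentration-response curves.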

[9] = qHTS of pediatric cancer cell lines to identify multiple opportunities for drug repurposing: Primary screen for NB-EBc1 cells (AID 1347095)
In short: as §2

[10] = qHTS of pediatric cancer cell lines to identify multiple opportunities for drug repurposing: Primary screen for U-2 OS cells (AID 1347096); also: nearly all actives have a fitted effect of over 50% in size
In short: (§3)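 Cells (500-1,000/well) in growth media were settled 5 h at 37 degrees C, then given compounds for 48 h. Viability was read as CellTiter-Glo luminescence. Primary runs used MIPE at 11 points (0.78 nM-46 µM) and NPC at 8 points (0.59 nM-46 µM); follow-ups used 11 points.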

[11] = qHTS of pediatric cancer cell lines to identify multiple opportunities for drug repurposing: Primary screen for SK-N-SH cells (AID 1347098);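 also: DMSO served as neutral control and bortezomib at 2.3 µM as positive control; nearly all actives have a fitted effect of over 65% in size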
In short: (§4)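 Cells (500-1,000/well) rested 5 h, then received compounds for 48 h; metabolically active cells were measured by CellTiter-Glo luminescence. Final concentrations spanned up to 46 µM (MIPE, 11-point) or 0.59 nM-46 µM (NPC, 8-point) in primary screens, 11-point in follow-ups.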

[12] = qHTS of pediatric cancer cell lines to identify multiple opportunities for drug repurposing: Primary screen for NB1643 cells (AID 1347099); also: nearly all actives have a fitted effect of over 50% in size
In short: as §2

[13] = qHTS of pediatric cancer cell lines to identify multiple opportunities for drug repurposing: Primary screen for LAN-5 cells (AID 1347100)
In short: as §3

[14] = qHTS of pediatric cancer cell lines to identify multiple opportunities for drug repurposing: Primary screen for BT-12 cells (AID 1347101); also: nearly all actives have a fitted effect of over 25% in size
In short: as §4

[15] = qHTS of pediatric cancer cell lines to identify multiple opportunities for drug repurposing: Primary screen for OHS-50 cells (AID 1347103); also: nearly all actives have a fitted effect of over 40% in size
In short: as §4

[16] = qHTS of pediatric cancer cell lines to identify multiple opportunities for drug repurposing: Primary screen for RD cells (AID 1347104); also: nearly all actives have a fitted effect of over 55% in size
In short: as §2

[17] = qHTS of pediatric cancer cell lines to identify multiple opportunities for drug repurposing: Primary screen for MG 63 (6-TG R) cells (AID 1347105); also: nearly all actives have a fitted effect of over 50% in size
In short: as §2

[18] = qHTS of pediatric cancer cell lines to identify multiple opportunities for drug repurposing: Primary screen for Saos-2 cells (AID 1347097); also: nearly all actives have a fitted effect of over 40% in size
In short: as §2

[19] = qHTS of pediatric cancer cell lines to identify multiple opportunities for drug repurposing: Primary screen for Rh18 cells (AID 1347102); also: nearly all actives have a fitted effect of over 65% in size
In short: as §3

Measured: Potency

O=C(OOC(=O)c1ccccc1)c1ccccc1
not listed: [18] | [19]
inactive: all other assays above

O=C(O)CCC(=O)O
not listed: [11] | [14] | [19]
inactive: all other assays above

C=CCN1C[C@H](C(=O)N(CCCN(C)C)C(=O)NCC)C[C@@H]2c3cccc4[nH]cc(c34)C[C@H]21
not listed: [18]
inactive: all other assays above

CCCCCCCC(=O)OCC(COC(=O)CCCCCCC)OC(=O)CCCCCCC
not listed: [6] | [7] | [12] | [19]
inactive: all other assays above

Cc1c(Cn2ccnc2)c2ccccc2n1CCC(=O)O
not listed: [6] | [11] | [15]
inactive: all other assays above

Cn1c(=O)c2c(ncn2CCO)n(C)c1=O
not listed: [6] | [7]
inactive: all other assays above

NC(=O)c1ccc([N+](=O)[O-])cc1Cl
not listed: [7] | [11] | [14] | [15] | [19]
inactive: all other assays above

Cc1c(N(C)C)c(=O)n(-c2ccccc2)n1C
not listed: [6] | [11] | [19]
inactive: all other assays above

O=C1C(c2[nH]c3ccccc3c2O)=Nc2ccccc21
not listed: [6] | [12] | [19]
inactive: all other assays above

Reference: PubChem BioAssay (NCATS)
